In ChEMBL document CHEMBL5308504, “Tm Shift (DSF) assay results for EUbOPEN Chemogenomics Library” (2023) one finds ΔTm data, which are given here for nine compounds.

Several values for one entry are separate records, joined by “and”; a condition that tells them apart may be missing. Identical values can stand only once.

Common to all, as to details: Compound concentration 20.0 uM, Protein concentration 2.0 uM, Result type QC Liability
Assay [1] concerns the target Tyrosine-protein kinase ABL1 (Homo sapiens) (UniProt P00519).
Assay [2] addresses Cyclin-dependent kinase 2 (Homo sapiens) (UniProt P24941).
Assay [3] deals with Casein kinase I isoform delta (Homo sapiens) (UniProt P48730).
Assay [4] concerns the target Glycogen synthase kinase-3 beta (Homo sapiens) (UniProt P49841).
Assay [5] deals with Mitogen-activated protein kinase 1 (Homo sapiens) (UniProt P28482).
In assay [6] the target is T1, Aurora kinase A (Homo sapiens) (UniProt O14965).
T1 sequence (whole entry): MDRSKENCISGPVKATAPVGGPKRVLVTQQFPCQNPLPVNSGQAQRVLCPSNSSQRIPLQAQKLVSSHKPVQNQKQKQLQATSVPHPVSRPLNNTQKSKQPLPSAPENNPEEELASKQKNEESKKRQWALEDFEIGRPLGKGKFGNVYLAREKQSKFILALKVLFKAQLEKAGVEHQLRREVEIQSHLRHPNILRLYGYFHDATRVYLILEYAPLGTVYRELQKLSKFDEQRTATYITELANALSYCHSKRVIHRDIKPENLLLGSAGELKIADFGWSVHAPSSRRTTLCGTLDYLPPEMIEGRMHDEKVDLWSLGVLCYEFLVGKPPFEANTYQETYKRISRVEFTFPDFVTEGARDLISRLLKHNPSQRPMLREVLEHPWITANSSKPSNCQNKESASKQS

Chain of Casein kinase I isoform delta (Homo sapiens) (P48730 whole entry, looked up, canonical isoform): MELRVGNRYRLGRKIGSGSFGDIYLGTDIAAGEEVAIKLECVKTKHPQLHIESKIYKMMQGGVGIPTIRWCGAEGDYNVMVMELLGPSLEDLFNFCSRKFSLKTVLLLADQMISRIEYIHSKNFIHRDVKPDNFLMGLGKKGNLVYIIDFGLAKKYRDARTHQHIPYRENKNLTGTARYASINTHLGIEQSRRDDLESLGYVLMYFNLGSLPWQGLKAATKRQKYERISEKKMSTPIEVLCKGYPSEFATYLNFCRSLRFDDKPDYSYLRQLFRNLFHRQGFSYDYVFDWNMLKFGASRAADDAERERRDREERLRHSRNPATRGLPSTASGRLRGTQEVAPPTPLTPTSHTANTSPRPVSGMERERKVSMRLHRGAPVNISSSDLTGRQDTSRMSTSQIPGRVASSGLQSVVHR
Chain of Glycogen synthase kinase-3 beta (Homo sapiens) (P49841 whole entry, looked up): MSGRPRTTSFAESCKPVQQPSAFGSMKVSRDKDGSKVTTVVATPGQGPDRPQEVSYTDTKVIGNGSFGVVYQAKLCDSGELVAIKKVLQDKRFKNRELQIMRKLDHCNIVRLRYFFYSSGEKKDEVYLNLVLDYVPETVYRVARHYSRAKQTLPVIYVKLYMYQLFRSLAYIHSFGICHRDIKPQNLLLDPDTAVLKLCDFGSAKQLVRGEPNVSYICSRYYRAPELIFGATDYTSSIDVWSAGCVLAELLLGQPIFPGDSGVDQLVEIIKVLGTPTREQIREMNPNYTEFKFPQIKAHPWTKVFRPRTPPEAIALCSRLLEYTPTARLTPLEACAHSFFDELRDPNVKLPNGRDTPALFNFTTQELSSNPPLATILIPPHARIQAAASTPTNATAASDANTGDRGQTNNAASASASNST
Chain of Tyrosine-protein kinase ABL1 (Homo sapiens) (P00519 whole entry): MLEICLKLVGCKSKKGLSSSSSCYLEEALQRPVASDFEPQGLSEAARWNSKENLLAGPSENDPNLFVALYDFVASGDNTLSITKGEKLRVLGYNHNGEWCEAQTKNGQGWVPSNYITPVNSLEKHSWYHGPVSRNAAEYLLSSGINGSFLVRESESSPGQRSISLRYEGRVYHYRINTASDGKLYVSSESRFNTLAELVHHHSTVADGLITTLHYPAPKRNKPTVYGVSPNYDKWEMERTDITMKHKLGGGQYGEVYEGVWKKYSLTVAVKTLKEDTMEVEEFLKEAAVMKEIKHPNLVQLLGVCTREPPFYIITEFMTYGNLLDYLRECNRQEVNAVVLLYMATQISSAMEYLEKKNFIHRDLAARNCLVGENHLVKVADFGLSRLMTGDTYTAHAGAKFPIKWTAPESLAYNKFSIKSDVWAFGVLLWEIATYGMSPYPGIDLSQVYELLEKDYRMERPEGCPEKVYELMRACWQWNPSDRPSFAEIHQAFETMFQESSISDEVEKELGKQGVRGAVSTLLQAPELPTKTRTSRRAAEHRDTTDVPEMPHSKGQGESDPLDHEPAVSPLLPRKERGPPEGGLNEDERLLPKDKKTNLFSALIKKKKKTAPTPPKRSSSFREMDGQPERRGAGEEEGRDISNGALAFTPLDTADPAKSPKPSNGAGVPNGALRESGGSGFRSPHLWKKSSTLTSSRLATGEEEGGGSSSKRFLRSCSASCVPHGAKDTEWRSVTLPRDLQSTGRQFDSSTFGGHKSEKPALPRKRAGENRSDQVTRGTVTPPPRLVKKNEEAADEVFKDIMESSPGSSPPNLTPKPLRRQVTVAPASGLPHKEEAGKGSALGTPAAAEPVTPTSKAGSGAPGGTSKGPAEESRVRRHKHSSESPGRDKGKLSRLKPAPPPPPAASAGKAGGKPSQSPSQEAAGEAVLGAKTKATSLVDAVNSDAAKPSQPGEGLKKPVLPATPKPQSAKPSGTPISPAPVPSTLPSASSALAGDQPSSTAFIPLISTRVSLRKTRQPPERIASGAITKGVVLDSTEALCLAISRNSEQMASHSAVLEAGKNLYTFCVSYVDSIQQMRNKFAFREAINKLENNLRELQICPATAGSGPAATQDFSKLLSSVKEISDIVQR
Chain of Mitogen-activated protein kinase 1 (Homo sapiens) (P28482 whole entry): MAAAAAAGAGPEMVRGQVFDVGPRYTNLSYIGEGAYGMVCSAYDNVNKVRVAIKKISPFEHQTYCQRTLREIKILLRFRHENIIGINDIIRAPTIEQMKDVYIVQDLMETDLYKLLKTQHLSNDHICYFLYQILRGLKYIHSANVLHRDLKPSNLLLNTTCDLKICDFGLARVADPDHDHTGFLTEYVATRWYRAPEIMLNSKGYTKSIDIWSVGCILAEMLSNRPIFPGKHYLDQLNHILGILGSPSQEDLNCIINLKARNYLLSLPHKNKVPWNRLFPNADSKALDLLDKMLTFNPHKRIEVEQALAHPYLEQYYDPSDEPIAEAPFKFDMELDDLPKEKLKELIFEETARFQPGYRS

Broadly, the ΔTm is the change in melting temperature against a reference sample. As for `COc1cc(OC)cc(-c2cc3cnc(N)nc3nc2NC(=O)NC(C)(C)C)c1`, the ΔTm in assay [1] was 0.36 °C and 1.41 °C; in assay [2], 0.84 °C and 0.15 °C; in assay [3], 0.28 °C and -0.14 °C; in assay [4], -0.48 °C and 0.1 °C; in assay [5] it was 0.47 °C and 0.55 °C; in assay [6], -0.29 °C and 1.1 °C.

Take `Nc1ncnc2c1ccn2[C@@H]1O[C@H]([C@@H](O)c2ccccc2)[C@@H](O)[C@H]1O`: the ΔTm in assay [1] was 0.21 °C; in assay [2], 0.7 °C; in assay [3] it was 0.65 °C; in assay [4] it was -0.88 °C; in assay [5], 0.25 °C; in assay [6], -1.22 °C.

Take `NC(=O)c1ccc(-c2nc(-c3ccc4c(c3)OCCO4)c(-c3ccccn3)[nH]2)cc1`: the ΔTm was 1 °C in assay [1]; -0.38 °C in assay [2]; 5.39 °C in assay [3]; -0.91 °C in assay [4]; 0.36 °C in assay [5]; -1.32 °C in assay [6].

In the case of `COc1c(-c2cn(C3CCC(=O)NC3=O)nn2)csc1C(=O)N1CCCC1` (centres undefined), the ΔTm in assay [1] was 0.22 °C; in assay [2], 0.04 °C; in assay [3], 0 °C; in assay [4], -0.65 °C; in assay [5] it was 0.26 °C; in assay [6], -1.14 °C.

Regarding `CN[C@@H](C)C(=O)N[C@H](C(=O)N1CCC[C@H]1C(=O)N[C@@H]1CCCc2ccccc21)C1CCCCC1`, the ΔTm in assay [1] is 0.2 °C; in assay [2], 0.07 °C; in assay [3], 1.13 °C; in assay [4], -0.99 °C; in assay [5], 0.48 °C; in assay [6] it was -0.97 °C.

Take `COc1ccc(C(=O)N[C@H](C)c2cccc(C(=O)Nc3nc4c(s3)CN(C)CC4)c2)cc1C`: the ΔTm in assay [1] is 0.22 °C; in assay [2], 0.42 °C; in assay [3], 0.41 °C; in assay [4] it was -0.51 °C; in assay [5], 0.45 °C; in assay [6] it was 0.16 °C.

For the compound `COc1ccc2c(O[C@@H]3C[C@H]4C(=O)N[C@]5(C(=O)NS(=O)(=O)C6(C)CC6)CC5/C=C\CCCCC[C@H](NC(=O)c5ccn(C)n5)C(=O)N4C3)cc(OC(C)C)nc2c1C` (some centres undefined), the ΔTm in assay [1] is -0.32 °C; in assay [2], -0.49 °C; in assay [3] it was -1.66 °C; in assay [4], -4.13 °C; in assay [5], -0.6 °C; in assay [6], -0.12 °C.

Turning to `O=C(Nc1cc2cc[nH]c(=O)c2cc1Cl)[C@H]1CNC[C@@H]1c1cccnc1`, the ΔTm was 0.03 °C in assay [1]; 0.53 °C in assay [2]; 0.29 °C in assay [3]; -0.6 °C in assay [4]; 0.49 °C in assay [5]; -0.12 °C in assay [6].

As for `O=C(Cc1ccccc1[N+](=O)[O-])Nc1ccc(-c2ccc(C(O)(C(F)(F)F)C(F)(F)F)cc2F)cc1`, the ΔTm in assay [1] is 0.67 °C; in assay [2] it was 2.11 °C; in assay [3], -0.86 °C; in assay [4] it was -0.71 °C; in assay [5] it was -0.87 °C; in assay [6], -1.59 °C.
